Compound activity (PubChem BioAssay)
The list is not random: actives were taken first. Their share in the collection is about 7.6%.
Giardia killer = Small Molecules that selectively kill Giardia lamblia: qHTS; activity change, % at 7.66 µM, hits read low; 0.15% of 340,000 active; Giardia lamblia trophozoite viability; in the data active = activity change below about -80%; inconclusive = between about -30% and that limit;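 also: parasites exposed to compound for two days anaerobically before the ATP read; % is scaled to controls: 0 for no effect and ±100 for the full control effect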
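Anaerobic 48 hrs incubation at 37 deg C of 100 trophozoites/well with test compounds; ATPLite 1-Step luminescence, 15-30 min RT, reports cellular ATP as viability.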
ELG1 DNA repair = qHTS screen for small molecules that inhibit ELG1-dependent DNA repair in human embryonic kidney (HEK293T) cells expressing luciferase-tagged ELG1; Potency, µM (highest dose often 46.1 µM), without a hit: at the highest dose activity change, negative = inhibition, most hits filed as inhibitors; AID 504467, 2011; HEK293T ELG1-luciferase reporter, luminescence, 16 h; DNA damage induced by 5-fluorouridine; 2.3% of 330,000 active; also: potency is read from the fitted curve at half-maximal effect; % is scaled to controls: 0 for no effect and ±100 for the full control effect; nearly all actives have a fitted effect of over 55% in size
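Reporter activity after DNA damage by 5-fluorouridine is monitored. Compound-treated cells incubate 16 hr at 37 °C, then ONE-Glo is added for 30 min before luminescence reading.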
RORgamma inh = qHTS for inhibitors of ROR gamma transcriptional activity. Nuclear receptor ROR-gamma (Mus musculus), P51450. Drosophila S2 Gal4-RORgamma UAS-luciferase reporter, 20 h. Potency, µM (titrated, usually from 53.6 µM), inactives show at the top dose activity change, negative = inhibition, usual class: inhibitors. 5.4% of 310,000 active; also: potency is read from the fitted curve at half-maximal effect; % is scaled to controls: 0 for no effect and ±100 for the full control effect; nearly all actives have a fitted effect of over 60% in size
Target sequence (P51450 whole entry, looked up, the tested form may be a part): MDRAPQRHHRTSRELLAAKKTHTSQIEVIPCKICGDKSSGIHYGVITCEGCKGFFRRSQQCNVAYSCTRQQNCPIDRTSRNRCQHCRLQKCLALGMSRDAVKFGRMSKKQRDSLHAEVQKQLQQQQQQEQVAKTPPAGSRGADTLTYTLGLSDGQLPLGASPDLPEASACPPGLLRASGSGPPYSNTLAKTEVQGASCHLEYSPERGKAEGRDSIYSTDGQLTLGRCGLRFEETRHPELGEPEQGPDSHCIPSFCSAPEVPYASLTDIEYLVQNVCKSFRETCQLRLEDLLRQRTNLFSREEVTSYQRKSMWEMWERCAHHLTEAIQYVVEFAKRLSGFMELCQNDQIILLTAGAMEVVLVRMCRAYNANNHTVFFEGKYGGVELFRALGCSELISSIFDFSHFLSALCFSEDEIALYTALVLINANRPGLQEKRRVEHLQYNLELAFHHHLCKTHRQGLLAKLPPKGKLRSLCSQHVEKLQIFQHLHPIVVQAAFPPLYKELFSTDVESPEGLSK
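Read-out: Photinus luciferase luminescence; inhibitors lower reporter signal. Insect Schneider cells with Gal4-ROR gamma fusion under metallothionein promoter, UAS reporter; 700 uM final copper sulfate induction, 20 hr, ambient temperature.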
p53 reactivation = qHTS assay for re-activators of p53 using a Luc reporter | H1299 p53-A138V BP100-luciferase reporter, luminescence, 24 h | Potency, µM (titrated, usually from 92.2 µM), for the others: top-dose activity change, positive = activation, hits mostly activators | 0.063% of 320,000 active; also: potency is read from the fitted curve at half-maximal effect; % of control where 0% means no effect; nearly all actives have a fitted effect of over 45% in size
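H1299 (p53-null), stable ts p53-A138V + BP100-Luc; 1000 cells/well, Opti-MEM/10% FBS; cpd 4 pt, 1:5; 24 h, 37 deg C, 5% CO2; detection reagent 10 min RT; luminescence.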
BRCA1 expr up = qHTS Assay to Identify Small Molecule Activators of BRCA1 Expression | MCF7-BRCA1-FFLuc reporter, luminescence, 48 h; response scale: scaled: vehicle 0%, 10 µM genistein 100% | Potency, µM (highest dose often 46.1 µM), for the others: top-dose activation, usual class: activators | 1.1% of 380,000 active | AID 624202, 2012; also: potency is read from the fitted curve at half-maximal effect; nearly all actives have a fitted effect of over 80% in size
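Reporter cells (MCF7, BRCA1 promoter-firefly luciferase) received library compounds across a concentration series for 48 h. End-point luminescence was measured and concentration-effect curves derived after normalization.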
VP16 counter = VP16 counterscreen qHTS for inhibitors of ROR gamma transcriptional activity. 3.5% of 310,000 active. AID 2546, 2010. Potency, µM (titrated, usually from 53.6 µM), for inactives: at the highest dose activity, negative = inhibition, hits mostly inhibitors. Drosophila S2 Gal4-VP16 UAS-luciferase, luminescence, 20 h;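 also: Gal4-VP16 expression switched on by copper sulfate through the metallothionein promoter; potency is read from the fitted curve at half-maximal effect; % is scaled to controls: 0 for no effect and ±100 for the full control effect; nearly all actives have a fitted effect of over 50% in size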
Starred values were filed as active, the others as inactive; ! = not confirmed by another sample; [ ] = remark or other dose. Unless noted, calls follow the shape of the dose curve; as a rule, active = well fitted curve in the direction sought with a large enough effect; inconclusive = small, poorly fitted or top-dose-only effect, or another doubt; inactive = no such curve, though single readings can be large; an effect the other way counts as inactive or inconclusive.

For Cc1ccc(Cl)cc1N1CCN(CCCNC(=O)c2nnc(Cc3cccc(Cl)c3)o2)CC1 the results were Giardia killer -23.1 and BRCA1 expr up -62.0%.
Screening NS(=O)(=O)c1ccc(CNC(=S)Nc2ccc(F)c(Cl)c2)cc1 returned Giardia killer -9.8, ELG1 DNA repair inconclusive, RORgamma inh 41.9%, p53 reactivation -0.4%, BRCA1 expr up -11.6% and VP16 counter inconclusive.
For COCC(=O)OC/C(O)=C(\C#N)c1nc2ccccc2[nH]1 the results were Giardia killer -4.4, ELG1 DNA repair inconclusive, RORgamma inh inconclusive, p53 reactivation -6.4%, BRCA1 expr up -11.2% and VP16 counter 2.82µM*.
Screening CCn1c(SCc2ccc(C#N)cc2)nnc1-c1ccc(S(=O)(=O)N2CCCCC2)cc1 returned Giardia killer -0.2, ELG1 DNA repair 10.3µM*, RORgamma inh 31.4%, p53 reactivation -6.0%, BRCA1 expr up -57.9% and VP16 counter -14.4%.
`Cc1cc(C)cc(-n2nnc(C(=O)NCc3ccco3)c2N)c1` gave Giardia killer -1.2, ELG1 DNA repair 6.7%, RORgamma inh inconclusive, p53 reactivation 0.3%, BRCA1 expr up 1.1% and VP16 counter inconclusive.
For O=c1cnc2cnc(N3CCNCC3)nc2n1CCc1ccccc1 the results were RORgamma inh -1.1% and VP16 counter -21.5%.
For COCc1ccc(CN2CCC(C(=O)Nc3cccc(-c4cccc(Cl)c4)c3)CC2)o1 the results were Giardia killer -6.1, ELG1 DNA repair inconclusive, RORgamma inh 17.8µM*, p53 reactivation -56.2%, BRCA1 expr up -79.3% and VP16 counter 8.91µM*.
Screening CN(C)CCNC(=S)Nc1ccc(Cl)cc1 returned Giardia killer -18.3, ELG1 DNA repair 18.4%, RORgamma inh 1.6%, p53 reactivation -1.8%, BRCA1 expr up 12.0% and VP16 counter -2.9%[0.365 µM].
For Cc1ccc2nc(-c3ccc(NC(=O)CN4C(=O)c5ccccc5C4=O)cc3)sc2c1 the results were Giardia killer -2.0, ELG1 DNA repair inconclusive, RORgamma inh inconclusive, p53 reactivation inconclusive, BRCA1 expr up 55.8% and VP16 counter inconclusive.
`CCCCCCCCC(=O)NNC(=O)c1c(O)c2ccccc2n(CCC)c1=O` gave Giardia killer 10.7, ELG1 DNA repair 11.6%, RORgamma inh -23.6%, p53 reactivation -1.7%, BRCA1 expr up -59.4% and VP16 counter -11.4%.
Screening O=c1oc2ccccc2c2c1SC(C(F)(F)F)C2 (configuration not stated) returned Giardia killer -1.7, ELG1 DNA repair -3.1%, RORgamma inh -21.7%, p53 reactivation -5.3%, BRCA1 expr up 15.5% and VP16 counter 6.9%.
For CCCNC(=O)c1nnsc1S(=O)(=O)c1ccc(Cl)cc1 the results were Giardia killer -4.5, ELG1 DNA repair inconclusive, RORgamma inh 1.12µM*, p53 reactivation -19.1%, BRCA1 expr up -65.9% and VP16 counter 3.16µM*.
Oc1ccccc1N1CCN(c2ncnc3scc(-c4ccccc4)c23)CC1 was read as Giardia killer -4.0, ELG1 DNA repair 18.3µM*, RORgamma inh 89.7%, p53 reactivation -3.5%, BRCA1 expr up -63.6% and VP16 counter -2.6%.
Screening CC(=O)c1ccc(NC(=O)c2ccc([N+](=O)[O-])o2)cc1 returned Giardia killer -100.9*, ELG1 DNA repair -3.8%, RORgamma inh 6.31µM*, p53 reactivation -75.9%, BRCA1 expr up -80.7% and VP16 counter 12.6µM*.
For O=C(Nc1cccc2nsnc12)c1cccs1 the results were Giardia killer -8.1, ELG1 DNA repair inconclusive, RORgamma inh inconclusive, p53 reactivation inconclusive, BRCA1 expr up 7.08µM*! and VP16 counter 24.1%.
For CCCCC(=O)N/C(N)=N/c1nc2ccccc2o1 the results were Giardia killer -2.5, ELG1 DNA repair inconclusive, RORgamma inh inconclusive, p53 reactivation 10.3%, BRCA1 expr up inconclusive and VP16 counter -11.8%.
`CCNC(=S)NNC(=O)c1cc(-c2cc(C)ccc2C)nc2ccccc12` gave Giardia killer -1.4, ELG1 DNA repair 1.3%, RORgamma inh 0.355µM*, p53 reactivation -2.1%, BRCA1 expr up -3.5% and VP16 counter -21.9%.
For CN1C2=CC=CC=CC2=[N+](C)C12C([N+](=O)[O-])=CC(=[N+]([O-])[O-])C=C2[N+](=O)[O-] (configuration not stated) the results were Giardia killer -93.8*, ELG1 DNA repair -0.8%, RORgamma inh -44.7%, p53 reactivation inconclusive, BRCA1 expr up -23.7% and VP16 counter -13.5%.
CC(=O)c1ccc(NC(=S)N2c3ccccc3CC2C)cc1 (configuration not stated) was read as Giardia killer 2.5, ELG1 DNA repair -13.7%, RORgamma inh inconclusive, p53 reactivation 2.0%, BRCA1 expr up -10.3% and VP16 counter 0.2%.
For Cn1c(CSCc2ccc(Cl)cc2)n[nH]c1=S the results were Giardia killer 2.0, ELG1 DNA repair -16.7%, RORgamma inh 2.82µM*, p53 reactivation 11.4%, BRCA1 expr up 16.4% and VP16 counter 12.6µM*.
Screening Cc1ccnc(N2CCN(C(=O)CSc3nc4ccccc4nc3N3CCC(C)CC3)CC2)c1 returned Giardia killer 10.2, ELG1 DNA repair 20.6µM*, RORgamma inh 40.9%, p53 reactivation -2.5%, BRCA1 expr up -34.7% and VP16 counter -0.5%.
`COc1ccc(CNC(=O)c2ccc3c(=O)n4c(nc3c2)CCCCC4)cc1OC` gave Giardia killer 0.4, ELG1 DNA repair -20.2%, p53 reactivation -4.2% and BRCA1 expr up -47.2%.
For CCn1cc(C(=O)O)c(=O)c2cnc(N3CCN(C(=S)Nc4ccccc4Cl)CC3)nc21 the results were Giardia killer 11.6, ELG1 DNA repair 11.6µM*, RORgamma inh -8.6%, p53 reactivation 0.0%, BRCA1 expr up 3.8% and VP16 counter 0.4%.
`CC(=O)Cn1cnc2c(sc3nc(C)cc(C)c32)c1=O` gave Giardia killer 2.6, ELG1 DNA repair inconclusive, RORgamma inh 1.5%, p53 reactivation 12.6%, BRCA1 expr up 11.2µM* and VP16 counter -11.6%.
